PHOSPHO1 block: inhibitors of human PHOSPHO1 phosphatase; inhibition, % at 13.3 µM; recombinant PHOSPHO1, absorbance phosphatase assay; hit rate 1.1% among 290,000; AID 1565; Q8TCT1; in the data active = inhibition above about 60%
Target sequence (Q8TCT1 whole entry, looked up): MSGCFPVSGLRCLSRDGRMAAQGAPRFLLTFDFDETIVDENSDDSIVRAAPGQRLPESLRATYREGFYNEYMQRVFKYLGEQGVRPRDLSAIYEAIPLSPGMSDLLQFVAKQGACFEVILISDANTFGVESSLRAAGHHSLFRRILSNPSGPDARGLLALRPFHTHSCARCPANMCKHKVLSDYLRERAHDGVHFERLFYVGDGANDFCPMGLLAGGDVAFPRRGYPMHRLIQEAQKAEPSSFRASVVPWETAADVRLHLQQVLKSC
PfM18AAP inh-1: blocks P. falciparum M18 aspartyl aminopeptidase. recombinant PfM18AAP, H-Glu-NHMec fluorogenic cleavage. inhibition, % at 7.35 µM. hit rate 1.2% among 290,000. AID 1822;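 active = inhibition above the campaign mean inhibition over all tested compounds plus 3 SD, cut at about 28% in these data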;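 also: 0% = plate median of test compound wells and 100% = 2 mM ZnCl2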
H9c2 protect: protects H9c2 cardiomyocytes from peroxide injury; H2O2 injury protection, ATPLite, 2 h; protection from H2O2 cell death, % at 20 µM; hit rate 0.63% among 360,000; AID 588492;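 active = compounds giving at least 50% protection of heart cells from peroxide-induced death in the single-dose screen, raw or plate-pattern-corrected value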;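 also: 0% = DMSO wells with peroxide and 100% = DMSO wells without peroxide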
PfG6PD inh: PfG6PD (Plasmodium falciparum) enzyme inhibition; AID 504690; hit rate 0.78% among 350,000; PfGluPho enzyme, NADPH resazurin-diaphorase fluorescence; inhibition, % at 20 µM;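 active = inhibition reaching at least a set limit at 20 µM in the primary screen, cut at about 59% in these data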;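 also: 0% = DMSO wells with substrate and 100% = DMSO wells lacking glucose-6-phosphate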
ALR H2O2 inh: human ALR oxidase inhibition via reduced H2O2. P55789. purified ALR, DTT oxidation, H2O2 HRP-luminol luminescence. inhibition, % (concentration not given with the values). hit rate 3.8% among 290,000;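 active = mean replicate inhibition above about 79%, with every replicate also reaching it, limit read from the data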
PfM18AAP inh-2: PfM18AAP inhibition, confirmation | shares compounds with PfM18AAP inh-1 | recombinant PfM18AAP, H-Glu-NHMec fluorogenic cleavage | inhibition, % at 7.35 µM | hit rate 28% among 2,400 | AID 2170;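 active = mean inhibition over replicate wells above the hit cutoff set for the earlier primary screen, cut at about 29% in these data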;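 also: 0% = median of test compound wells and 100% = 2 mM ZnCl2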
CTSL1 counter: counter-screen for PFM18AAP inhibitors: confirmation of human cathepsin L inhibitors; shares compounds with PfM18AAP inh-1; purified cathepsin L1, Z-Leu-Arg-MCA fluorescence; inhibition, % at 5.96 µM; 2,400 tested, under 10 active; AID 2178;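 active = average inhibition across replicates above the hit cutoff set in the earlier primary screen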;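 also: 0% = median of test compound wells and 100% = Z-Phe-Ala-diazomethylketone 1 µM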
Target sequence (P07711 whole entry, looked up): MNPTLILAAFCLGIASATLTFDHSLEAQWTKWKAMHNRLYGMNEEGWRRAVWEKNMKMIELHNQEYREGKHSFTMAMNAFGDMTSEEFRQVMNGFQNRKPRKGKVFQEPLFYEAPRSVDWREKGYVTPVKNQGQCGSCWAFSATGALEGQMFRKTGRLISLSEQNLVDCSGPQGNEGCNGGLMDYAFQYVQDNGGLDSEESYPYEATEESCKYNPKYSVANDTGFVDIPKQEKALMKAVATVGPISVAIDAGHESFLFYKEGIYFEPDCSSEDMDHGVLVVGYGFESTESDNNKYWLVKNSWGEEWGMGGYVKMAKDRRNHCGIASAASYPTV
* = called active by the depositor; . = no result given. This is a sample that favours compounds with a hit; in the whole collection about 5.6% have one here.

SMILES	PHOSPHO1 block	PfM18AAP inh-1	H9c2 protect	PfG6PD inh	ALR H2O2 inh	PfM18AAP inh-2	CTSL1 counter
CC(=O)Oc1c(C)c(C)c2c(c1C)CC[C@@](C)(CCC[C@H](C)CCC[C@H](C)CCCC(C)C)O2	.	.	-6	-9	-14	.	.
O=C(CNC(=O)c1ccccn1)N=Nc1c(O)[nH]c2ccccc12	22	51*	20	11	.	28	0
Cc1c(-c2ccccc2)sc(N)c1C(=O)N1CCOCC1	74*	36*	-4	50	99*	-17	-1
N#C/C(=C\c1ccc(O)c(O)c1)S(=O)(=O)c1ccccc1	-11	51*	51*	-70	99*	24	5
COc1ccc(-c2nc(N/N=C(\C)c3ccc(O)cc3)c3ccccc3n2)cc1	15	63*	2	35	2	-62	3
O=[N+]([O-])c1cc2oc3c(c2c(C=NCc2ccncc2)c1O)CCCC3	-9	15	36	43	.	.	.
CCOc1ccc(S(=O)(=O)Nc2ccc(O)c(Sc3ncn[nH]3)c2)cc1	-17	54*	-4	-14	99*	27	-2
COc1cccc(C(=O)NC(=S)Nn2cnnc2)c1OC	7	73*	-8	30	-4	60*	-9
COc1ccc(-c2cn(-c3ccccc3)c(=S)[nH]2)cc1OC	33	44*	-6	39	-7	11	-5
CN(CC(=O)NCC(c1ccco1)N1CCCCC1)S(=O)(=O)c1ccc(Cl)cc1 (stereo not given)	.	.	-4	1	-1	.	.
Cc1cc(/C=C2\SC(=O)N(C)C2=O)c(C)n1-c1ccc(O)cc1	-3	33*	-14	57	15	-48	-2
O=c1c2cccnc2[nH]c(=S)n1CCCN1CCN(c2ccc(F)cc2)CC1	-7	-7	-9	-10	24	.	.
c1ccc2c(c1)Nc1nccnc1S2	-9	36*	-2	58	7	4	-7
CCOC1=C2CN(S(=O)(=O)c3ccc(C)cc3)[C@@H](c3cccs3)C[C@H]2[C@H]2C(=O)N(c3ccccc3)C(=O)[C@H]2C1	.	.	1	.	.	.	.
CC(=O)O[C@H]1CC(=O)OC(C)(C)C2CC(=O)[C@]3(C)C(CC[C@@](C)([C@@H](O[C@@H]4O[C@H](CO)[C@@H](O)[C@H](O)[C@H]4O)c4ccoc4)[C@@]34O[C@@H]4C(=O)O)[C@]21C (stereo not given in full)	.	.	2	-2	.	.	.
COc1ccc(CCN2CC(C(=O)N3CCCCCC3)CCC2=O)cc1 (stereo not given)	4	-6	-1	6	-14	.	.
CCc1ccc(-c2nc(CN3CCCC(C(=O)O)C3)c(C)o2)cc1 (stereo not given)	4	-2	12	-14	-2	.	.
O=C(NNc1nc2cc3c(cc2s1)OCCO3)c1ccccc1	-156	54*	-3	43	43	27	0
O=C(O)c1ccc(OCCn2ccnc2)cc1	23	1	3	3	-21	.	.
COc1cccc(CNC(=O)COc2ccc(C(=O)c3ccccc3)cc2)c1	32	0	8	1	.	.	.
O=Cc1ccc(N2N=C(c3ccccc3)CC2c2ccccc2)cc1 (stereo not given)	2	8	-4	13	-10	.	.
Cc1cccc(NC(=O)c2nc[nH]c2C(=O)N[C@@H](Cc2ccccc2)C(=O)OCc2ccccc2)c1	34	.	-7	28	-1	.	.
Cc1nnc(SCC(=O)Nc2sccc2C(N)=O)s1	.	.	-4	9	30	.	.
O=C(CCC(=O)N1CCN(c2ccc(O)cc2)CC1)c1ccc(Br)cc1	3	42*	.	.	41	-19	2
Nc1nncn1C(=O)c1ccccc1Cl	39	60*	9	1	1	55*	-1
SMILES	PHOSPHO1 block	PfM18AAP inh-1	H9c2 protect	PfG6PD inh	ALR H2O2 inh	PfM18AAP inh-2	CTSL1 counter
CC(C)N=c1scc(-c2cccs2)n1/N=C/c1ccc(O)c(O)c1O	-15	39*	50*	50	88*	-40	-3
CCOC(=O)COc1coc(CN2CCN(c3ccc(F)cc3)CC2)cc1=O	26	4	-1	10	18	.	.
Cc1cccc(C)c1Nc1n[nH]c(=S)s1	.	.	-4	54	.	.	.
CCN(CCCNC(=O)CNC(=O)Cn1cnc2ccccc2c1=O)c1cccc(C)c1	-6	12	1	-2	.	.	.
C=CCN1C=C/C(=C\C=C(C#N)C#N)c2ccccc21	-1	-8	-2	10	.	.	.
O=C(NNc1cccc(Cl)n1)Nc1ccccc1Cl	-27	50*	0	20	.	34*	-3
O=c1c(-c2ccc([N+](=O)[O-])cc2)coc2c(O)c(O)ccc12	13	45*	24	-8	9	25	-2
CSc1nc2oc3c(c2c2nncn12)CC(C)(C)SC3	78*	32*	3	21	13	-6	-10
COc1cc(C(=O)Nc2ccccn2)cc(OC)c1OC	-28	2	13	0	-5	.	.
CCOC(=O)c1c(NC(C)=O)sc2c1C1CCN2CC1	.	0	1	5	6	.	.
O=c1/c(=C/c2cccc3ccccc23)sc2ncnn12	33	44*	3	-10	-17	35*	-5
O=C(Cc1ccccc1)Nc1cccc(-c2nc3ncccc3o2)c1	45	8	6	-13	2	.	.
CC(C)(C)c1ccc(/C=N/Nc2nncn2N)cc1	30	51*	-9	57	-21	-18	-1
Cc1cccc(C(=O)n2cnnc2N)c1	26	45*	7	3	10	56*	-1
NC(N)=N/N=C(\N=Nc1ccccc1)c1ccc(Cl)cc1	.	.	-19	11	.	.	.
O=C(Cc1n[nH]c(=O)c2ccccc12)OCC(=O)c1ccc(F)cc1	.	.	42	9	-5	.	.
COc1ccccc1NC(=O)COC(=O)CCC(=O)c1cccs1	.	.	0	1	.	.	.
N#Cc1ccc(-c2ccccc2)nc1SCC(=O)c1cc2ccccc2oc1=O	11	34*	2	-21	-4	-19	-1
CC(C=NNc1ccc([N+](=O)[O-])cn1)=Cc1ccccc1	.	.	-8	22	.	.	.
CC(=O)NNC(=S)NC(=O)c1cccc([N+](=O)[O-])c1	58	47*	6	22	73	27	-1
O=C1ON=C(c2ccccc2)/C1=C/c1ccc(O)c(O)c1	20	60*	58*	-4	.	37*	-4
O=S(=O)(Nc1ccccc1-c1ccccc1)c1ccccc1	.	.	1	59	.	.	.
CCN(CC)c1ccc(N=CN2CCOCC2)cc1	10	34*	1	29	98*	-28	0
O=C(N/N=C/c1ccc(N2CCOCC2)s1)c1ccccc1Br	-72	41*	0	10	4	-22	7
COc1ccc(/C=C2\SC(=S)N(N3C(=O)CCC3=O)C2=O)cc1O	-9	32*	5	12	31	-41	4
CC(C)C(C(=O)Nc1ncn[nH]1)N1C(=O)c2ccccc2C1=O (stereo not given)	18	40*	3	-1	-3	56*	5
